Laboratory results: the supplement of paper PMC4723716
± gives the uncertainty stated by the source. Whole data set: some 9,900 compounds, median “viability index relative to DMSO control” near 1, cut for the lowest 2% near 0.85. Shown is part of a subset that was picked to be rich in the lowest values.

Test system: Plasmodium falciparum NF54 stage V gametocytes
Experiment: viability index relative to DMSO control (fraction); higher = less gametocyte killing
Conditions: 2.5 µM, incubation time: 72 h
Procedure, shortened: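 Gametocytes (P. falciparum NF54, stage V) were treated with compound at 2.5 µM for 72 hr at 37°C in low oxygen, in serum-free medium at 0.75% gametocytemia and 1.25% hematocrit. Counts of 20–70 µm2 red particles, taken from one field per well after MitoTracker Red CMXRos with saponin, were divided by the plate mean of solvent-only wells. This ratio is the viability index.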

[1] = library set: Broad Institute DOS
[2] = library set: Broad Institute Blood Stage

SMILES | viability index [1] | viability index [2]
O=C(NCC[C@@H]1CC[C@@H](NS(=O)(=O)Cc2ccccc2)[C@@H](CO)O1)C1CCCCC1 | 0.968 ± 0.15 | 
CO[C@@H]1CN(C)C(=O)c2cc(NC(=O)Nc3cc(F)ccc3F)ccc2OC[C@@H](C)NC[C@H]1C | 1.105 ± 0.0072 | 
O=S(=O)(c1ccc(F)cc1)N1C[C@@H]2N[C@H](C1)[C@H]2c1ccc(/C=C/c2ccccc2)cc1 | 1.04 ± 0.055 | 
COc1ccc2c3c([C@H](CO)N(C[C@]33CN(C3)C(=O)c3cccc(F)c3)C(=O)c3cccc(F)c3)n(C)c2c1 | 1.04 ± 0.047 | 
O=S(=O)(c1ccccc1)N1CCCCN2[C@@H](CO)[C@@H](c3ccc(C#CC4CCCC4)cc3)[C@@H]2C1 | 0.8429 ± 0.006 | 
CN(C)C(=O)c1cccc(-c2ccc3c(c2)[C@@H]2[C@@H](CCN2C(=O)c2cnccn2)[C@@H](CO)N3)c1 | 1.12 ± 0.032 | 
C[C@H]1CN([C@@H](C)CO)C(=O)c2c(c3ccccc3n2C)-c2ccccc2CO[C@H]1CN(C)S(=O)(=O)c1ccc(Cl)cc1 |  | 0.738 ± 0.023
C[C@H](CO)N1C[C@H](C)[C@H](CN(C)Cc2cccc3c2OCCCO3)OCc2ccccc2-c2ccccc2C1=O | 1.04 ± 0.039 | 
COc1ccc2c3c([C@H](CO)N(C[C@]33CN(C3)C(=O)CC3CC3)C(=O)C3CCCC3)n(C)c2c1 | 0.897 ± 0.036 | 
O=C(c1cnccn1)N1CC(=O)N2[C@H](C1)[C@@H](c1ccc(-c3cccc(F)c3)cc1)[C@@H]2CO | 1.02 ± 0.012 | 
CC(C)CC#Cc1ccc([C@H]2[C@H]3CN(C(=O)Nc4ccccc4)CCCCN3[C@H]2CO)cc1 | 0.99 ± 0.061 | 
CC(C)C#Cc1ccc([C@H]2[C@@H](CO)N3C(=O)CN(C(=O)Cc4ccccc4)C[C@@H]23)cc1 | 1.07 ± 0.021 | 
CCCN(C)C[C@H]1Oc2cc(/C=C/c3ccccc3)ccc2S(=O)(=O)N([C@H](C)CO)C[C@H]1C | 1.05 ± 0.026 | 
O=C(c1ccc(F)cc1)N1CC(=O)N2[C@H](C1)[C@@H](c1ccc(-c3cccnc3)cc1)[C@@H]2CO |  | 0.733 ± 0.11
O=C(Nc1cccc(F)c1)N1CCCCN2[C@@H](CO)[C@H](c3ccc(C#Cc4cccnc4)cc3)[C@@H]2C1 | 1.05 ± 0.075 | 
C/C=C/c1ccc([C@H]2[C@H]3CN(S(=O)(=O)c4ccccc4)CC(=O)N3[C@H]2CO)cc1 | 1.03 ± 0.034 | 
COc1cccc(S(=O)(=O)N2CCCCN3[C@@H](CO)[C@@H](c4ccc(C#CCC(C)C)cc4)[C@@H]3C2)c1 | 0.393 ± 0.021 | 
COc1ccc(S(=O)(=O)Nc2ccc3c(c2)C(=O)N([C@H](C)CO)C[C@@H](C)[C@H](CN(C)S(=O)(=O)c2ccc(Cl)cc2)OCCCC[C@H](C)O3)cc1 | 0.823 ± 0.033 | 
C[C@@H]1CN([C@@H](C)CO)C(=O)c2c(c3ccccc3n2C)-c2ccccc2CO[C@@H]1CN(C)Cc1cccc(C(F)(F)F)c1 | 0.839 ± 0.039 | 
CCCC(=O)N1CC[C@@]2(CC1)CN(Cc1ccc(Cl)cc1)[C@@H](CO)c1[nH]c3cc(OC)ccc3c21 | 0.795 ± 0.039 | 
COCc1cn(CC[C@@H]2CC[C@H](NC(=O)Nc3c(C)noc3C)[C@H](CO)O2)nn1 | 0.951 ± 0.12 | 
C/C=C/c1ccc([C@H]2[C@@H]3CN(C(=O)Nc4ccccc4F)C[C@H]2N3)cc1 | 1.06 ± 0.034 | 
COc1ccc2c3c([nH]c2c1)[C@H](CO)N(C[C@]31CCN(CC1)C(=O)Nc1ccccc1)S(C)(=O)=O | 0.121 ± 0.0032 | 
COc1cccc(S(=O)(=O)N2CCCCN3[C@H](CO)[C@@H](c4ccc(C#CCC(C)C)cc4)[C@@H]3C2)c1 | 0.941 ± 0.042 | 
COc1cccc(S(=O)(=O)N(C)C[C@@H]2OCc3ccccc3-c3c(n(C)c4ccccc34)C(=O)N([C@@H](C)CO)C[C@H]2C)c1 | 0.977 ± 0.016 | 

SMILES | viability index [1] | viability index [2]
COc1ccc(S(=O)(=O)Nc2ccc3c(c2)CC(=O)N([C@H](C)CO)C[C@H](C)[C@@H](CN(C)Cc2ccc(C(=O)Nc4ccccc4N)cc2)O3)cc1 | 1 ± 0.027 | 
COc1ccc(NC(=O)N2C[C@@]3(C2)CN([C@@H](CO)c2[nH]c4cc(OC)ccc4c32)C(C)=O)cc1 | 1.01 ± 0.1 | 
COc1ccc(S(=O)(=O)N(C)C[C@H]2OCCCC[C@@H](C)Oc3ccc(NC(=O)Cc4ccccc4)cc3C(=O)N([C@@H](C)CO)C[C@H]2C)cc1 | 0.773 ± 0.061 | 
N#Cc1ccc(-c2ccc([C@H]3[C@@H](CO)N4C(=O)CNC[C@@H]34)cc2)cc1 | 0.965 ± 0.1 | 
CCCC#Cc1ccc2c(c1)O[C@@H](CN(C)Cc1ccccn1)[C@@H](C)CN([C@@H](C)CO)S2(=O)=O | 0.884 ± 0.045 | 
Cc1ccc(CN2CC(=O)N3[C@H](CO)[C@@H](c4ccc(-c5ccccc5F)cc4)[C@H]3C2)cc1 | 1.05 ± 0.062 | 
O=C(C1CCC1)N1C[C@@H]2N[C@H](C1)[C@@H]2c1ccc(/C=C/c2ccccc2)cc1 | 0.799 ± 0.019 | 
C[C@@H]1CN([C@H](C)CO)C(=O)c2cccc(NS(C)(=O)=O)c2O[C@@H]1CN(C)Cc1ccc(-c2ccccc2)cc1 | 1.02 ± 0.028 | 
OC[C@H]1CC[C@@H]2O[C@H](CCc3ccc(C#CCc4ccccc4)cc3)[C@H](n3cc(-c4ccccc4)nn3)C[C@@H]2O1 |  | 0.781 ± 0.043
COc1ccc2c3c([C@@H](CO)N(C[C@]33CCN(CC4CCCC4)CC3)C(=O)C3CCC3)n(C)c2c1 | 1.1 ± 0.042 | 
O=C(C[C@@H]1CC[C@H]2NC[C@@H](O)COC[C@@H]2O1)NCc1ccc2c(c1)OCO2 | 1.07 ± 0.015 | 
Cc1noc(C)c1NC(=O)N1C[C@@H](O)COC[C@H]2O[C@@H](CC(=O)N[C@@H]3CCN(Cc4ccccc4)C3)CC[C@@H]21 | 0.994 ± 0.052 | 
C[C@H]1CN([C@@H](C)CO)C(=O)c2c(c3ccccc3n2C)-c2ccccc2CO[C@@H]1CN(C)C(=O)NC1CCCCC1 | 1.04 ± 0.11 | 
Cc1noc(C)c1NC(=O)Nc1cccc2c1O[C@H](CN(C)Cc1ccc(C(=O)Nc3ccccc3N)cc1)[C@@H](C)CN([C@H](C)CO)C2=O | 0.961 ± 0.023 | 
Cc1noc(C)c1S(=O)(=O)Nc1ccc2c(c1)CC(=O)N([C@@H](C)CO)C[C@H](C)[C@H](CN(C)Cc1ccc(Oc3ccccc3)cc1)O2 | 0.923 ± 0.045 | 
COc1ccc2c3c([nH]c2c1)[C@@H](CO)N(C[C@]31CN(CC2CC2)C1)C(=O)CN(C)C | 0.939 ± 0.018 | 
COc1ccc2c3c([nH]c2c1)[C@H](CO)N(C[C@]31CN(CC2CC2)C1)C(=O)CN(C)C | 1.07 ± 0.032 | 
COc1ccc(-c2ccc3c(c2)[C@H]2[C@H](CCN2C(=O)c2cccc(F)c2)[C@@H](CO)N3)cc1 | 0.942 ± 0.075 | 
C/C=C/c1ccc([C@H]2[C@H]3CNC[C@@H]2N3S(=O)(=O)c2ccccc2C)cc1 | 1.04 ± 0.027 | 
CN(C)C(=O)c1cccc(-c2ccc3c(c2)[C@H]2[C@H](CCN2C(=O)Cc2ccccc2)[C@@H](CO)N3)c1 | 0.899 ± 0.042 | 
O=C(C1CCOCC1)N1[C@H](CO)[C@@H](c2ccccc2)C12CN(Cc1cccc(Cl)c1)C2 | 1.1 ± 0.062 | 
CCCN(C)C[C@@H]1Oc2ncc(-c3cccc(OC)c3)cc2C(=O)N([C@H](C)CO)C[C@@H]1C | 0.691 ± 0.3 | 
C[C@@H]1CN([C@@H](C)CO)S(=O)(=O)c2ccc(C#Cc3cccc(F)c3)cc2O[C@H]1CN(C)S(=O)(=O)c1cn(C)cn1 | 0.9366 ± 0.0027 | 
CC(C)(C)[S@](=O)N1Cc2cc(C(=O)N3CCOCC3)nc(-c3cccc(-c4ccccc4F)c3)c2[C@@H]1CCO | 1.07 ± 0.044 | 
Cc1ccc(S(=O)(=O)N(C)C[C@@H]2Oc3cc(C#CC4CCCC4)ccc3S(=O)(=O)N([C@H](C)CO)C[C@H]2C)cc1 | 0.766 ± 0.091 | 
